Measurements published in PubChem BioAssay (NCI).
This is part of a sample that, as a whole, favours compounds with a hit. Of some 83,000 tested, about 20% had one in any assay.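 Compound tested at a single concentration for 48 hours in 96-well plates; a percent growth value below 10 was scored as active.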

Legend:
Assay in all cases: NCI-60 one-dose screen, 48 h (100 = growth as untreated, 0 = no growth, -100 = all killed)
[1] = system: SR leukemia; conditions: 10 µM
[2] = system: OVCAR-8 ovarian; conditions: 10 µM
[3] = system: OVCAR-5 ovarian; conditions: 10 µM
[4] = system: OVCAR-4 ovarian; conditions: 10 µM
[5] = system: SK-OV-3 ovarian; conditions: 10 µM
[6] = system: IGROV1 ovarian; conditions: 10 µM
[7] = system: OVCAR-3 ovarian; conditions: 10 µM
[8] = system: HS 578T breast; conditions: 10 µM
[9] = system: NCI/ADR-RES ovarian; conditions: 10 µM
[10] = system: T-47D breast; conditions: 10 µM
[11] = system: BT-549 breast; conditions: 10 µM
[12] = system: MDA-MB-435 melanoma; conditions: 10 µM
[13] = system: SW-620 colon; conditions: 10 µM
[14] = system: MCF7 breast; conditions: 10 µM unless noted
[15] = system: HCT-116 colon; conditions: 10 µM
[16] = system: HCC-2998 colon; conditions: 10 µM
[17] = system: KM12 colon; conditions: 10 µM
[18] = system: RPMI-8226 leukemia; conditions: 10 µM

Measured: growth

CCCC(C)OCC(=O)O (stereo not given)
inactive: [1] 94.5% | [2] 97.2% | [3] 108% | [4] 84.8% | [5] 113% | [6] 105% | [7] 108% | [8] 117% | [9] 107% | [10] 126% | [11] 127% | [12] 108% | [13] 101% | [14] 99.9% | [15] 101% | [16] 106% | [17] 101%

CC1CC(O)CC(C)(C)C1 (stereo not given)
inactive: [1] 106% | [2] 102% | [3] 97.1% | [4] 116% | [5] 103% | [6] 103% | [7] 93.5% | [9] 110% | [10] 104% | [11] 102% | [12] 101% | [13] 110% | [14] 101% | [15] 99.8% | [16] 109% | [17] 90.3%

O=C(NCO)c1ccccc1
inactive: [1] 98.3% | [2] 108% | [3] 104% | [4] 109% | [5] 104% | [6] 97.2% | [7] 104% | [8] 111% | [9] 109% | [10] 102% | [12] 108% | [13] 103% | [14] 101% | [15] 105% | [16] 111% | [17] 102%

CC(=O)Nc1cccc(NC(C)=O)n1
inactive: [1] 123% | [2] 105% | [3] 143% | [4] 112% | [5] 101% | [7] 112% | [8] 102% | [9] 131% | [10] 87.1% | [11] 107% | [12] 101% | [13] 99.1% | [14] 99% | [15] 98.9% | [16] 130% | [17] 105%

CC1=NN(c2ccccc2)C(=O)/C1=C\N1CC(=O)NC1=S
inactive: [1] 89.1% | [2] 102% | [3] 119% | [4] 102% | [5] 101% | [6] 106% | [7] 111% | [9] 103% | [10] 97.1% | [11] 107% | [12] 105% | [13] 106% | [14] 103% | [15] 106% | [16] 108% | [17] 103%

COC(=O)/C=C1\Sc2cc(F)ccc2NC1=O
inactive: [1] 95.5% | [18] 92% | [3] 83.2% | [4] 102% | [5] 111% | [6] 102% | [7] 115% | [8] 121% | [9] 101% | [10] 84.5% | [11] 127% | [12] 100% | [13] 127% | [14] 83.7% | [15] 90.1% | [16] 126% | [17] 107%

NCCCN
inactive: [1] 101% | [2] 104% | [3] 107% | [4] 90% | [5] 105% | [7] 111% | [8] 104% | [9] 112% | [10] 98.6% | [11] 106% | [12] 109% | [13] 104% | [14] 96.7% | [15] 109% | [16] 112% | [17] 107%

CCCCCCCCO
inactive: [1] 102% | [2] 100% | [3] 101% | [4] 80.1% | [5] 111% | [6] 114% | [7] 107% | [8] 111% | [9] 102% | [10] 105% | [11] 107% | [12] 99.3% | [13] 103% | [14] 91.8% | [15] 107% | [16] 103%

N#C/C(=C\c1cc(O)c(O)c(O)c1)C(N)=O
inactive: [1] 72.9% | [18] 19.6% | [3] 98.2% | [4] 45.7% | [5] 110% | [7] 107% | [8] 110% | [9] 102% | [10] 110% | [11] 96.5% | [12] 89.4% | [13] 116% | [14] 100% | [15] 92.8% | [16] 98.3% | [17] 103%

CC1(C)N=C(N)N=C(N)N1c1ccc(Cl)cc1
inactive: [1] 52.7% | [2] 30.8% | [4] 55% | [5] 61% | [6] 35.9% | [7] 69.9% | [10] 94.6% | [11] 76% | [12] 28.8% | [13] 34.3% | [14] 41.1% | [15] 25.1% | [16] 36.8% | [17] 50.1%
